Laboratory results: PubChem BioAssay
Active and inactive are the calls of the source. No stated cut-off is given here; in the data, active means inhibition above about 28%; inactive means the rest.

Test: StAR promoter reporter inhibitors, counter-screen for LRH-1 inverse agonist project, cell-based, luminescence, high throughput (AID 651611)
Settings: StAR promoter luciferase reporter counterscreen, at 3.6 µM, stronger effect = higher value

Row | Compound | inhibition
1 | CC(=O)NC12CC3CC(C1)CC(C(=O)Nc1nc4ccc(S(C)(=O)=O)cc4s1)(C3)C2 | 11.2% (inactive)
2 | COc1ccccc1OCc1nnc(SCC(=O)Nc2ccc(N3CCOCC3)cc2)n1C | -2.38% (inactive)
3 | CC(=O)Nc1ccc(NC(=O)COC(=O)c2c(C)nn(-c3ccccc3)c2C)cc1 | 10.2% (inactive)
4 | CCOc1cc(S(=O)(=O)NCc2ccncc2)ccc1Cl | 21.4% (inactive)
5 | CC(=O)N(/N=C/c1ccc([N+](=O)[O-])o1)c1nc2ccccc2c(=O)n1-c1ccccc1 | 19.4% (inactive)
6 | O=C(c1ccccc1)N(NC(=O)C(O)(c1ccccc1)c1ccccc1)c1cccc(F)c1 | -4.21% (inactive)
7 | CC1CCCN(c2cc(N(C)CCO)c([N+](=O)[O-])c3nonc23)C1 (centres undefined) | 14.3% (inactive)
8 | COc1ccc2nc(N3CCC(O)CC3)c(C#N)cc2c1 | -24.2% (inactive)
9 | NC(=S)N/N=C/c1ccc(-c2ccc([N+](=O)[O-])cc2)o1 | -7.04% (inactive)
10 | CC(=O)c1cccc(NC(=O)c2ccc([N+](=O)[O-])o2)c1 | 25% (inactive)
11 | O=C(Nc1ccc(C(=O)N2CCOCC2)cc1)c1cccc([N+](=O)[O-])c1 | 1.39% (inactive)
12 | Cc1ccc(C)c(NC(=O)CSc2nnc(-c3ccccc3)n2N)c1 | -26.9% (inactive)
13 | COc1ccc(CCNC(=O)CSc2nc3[nH]ncc3c(=O)n2-c2ccc(C)c(Cl)c2)cc1OC | 13.2% (inactive)
14 | CC(=O)NC(Cc1c[nH]c2ccccc12)C(=O)OCC(=O)Nc1ccc2c(c1)OCO2 (centres undefined) | 12.4% (inactive)
15 | Cc1ccc(NC(=O)COC(=O)c2cc(=O)c3ccccc3o2)c(Br)c1 | 7.74% (inactive)
16 | CCOc1cc2c(cc1OCC)C(c1ccc(OC)cc1)N(c1ccccc1)C(=O)C2 (centres undefined) | -4.63% (inactive)
17 | O=[N+]([O-])c1cnccc1Nc1cccc(F)c1 | 11.5% (inactive)
18 | CN(C)CCNC(=O)c1cccc2nc3cccc(F)c3nc12 | 63.9% (active)
19 | Cc1ccccc1C(=O)N1CCN(c2ccc(NC(=O)c3ccc([N+](=O)[O-])o3)cc2)CC1 | 25.2% (inactive)
20 | CCOCC(=O)Nc1ccc(S(=O)(=O)NCCc2ccccc2)cc1 | 10.5% (inactive)

Row | Compound | inhibition
21 | O=C(Nc1nnc(C2=COCCO2)o1)c1ccc([N+](=O)[O-])s1 | 18.6% (inactive)
22 | Cc1cc(C)c(SCCc2ccncc2)c(C)c1 | 5.23% (inactive)
23 | CCN1C(=O)c2cccc3c(NC(=O)c4ccc(S(=O)(=O)N(C)C)cc4)ccc1c23 | 39% (active)
24 | COc1ccc(C2=Nn3c(nnc3-c3ccccc3OC)SC2)cc1OCC1CC1 | 49.1% (active)
25 | Cc1ccc2cccc(OCC(=O)NCCC3=CCCCC3)c2n1 | 8.76% (inactive)
26 | COc1ccc(NC(=O)COC(=O)Cc2c[nH]c3ccccc23)cc1Cl | 18.2% (inactive)
27 | COc1cc2c(cc1OC)CN(C(=O)CN1CCN(S(=O)(=O)c3ccc(C)c(C)c3)CC1)CC2 | 19.9% (inactive)
28 | Nc1ccc(Nc2ccncc2[N+](=O)[O-])cc1 | 2.61% (inactive)
29 | Cc1ccc(NC(=O)CSc2nnc([C@@H]3CCCN3C(=O)OC(C)(C)C)o2)c(C)c1 | 13.8% (inactive)
30 | O=C(NCC1CCCO1)c1ccc(NC(=O)c2cccc([N+](=O)[O-])c2)cc1 (centres undefined) | 3.83% (inactive)
31 | O=C(c1ccccc1)c1ccc2nc(N3CCN(C(=O)c4ccco4)CC3)c3nncn3c2c1 | 3.94% (inactive)
32 | O=C(c1c(F)c(F)c(F)c(F)c1F)N1CCN(c2cccc(C(F)(F)F)c2)CC1 | 7.83% (inactive)
33 | Cc1ccc2c(c1)N(C)/C(=C/c1cccc[n+]1C)S2 | 28% (active)
34 | Cc1ccc(SCC(=O)Nc2ccc(N3CCOCC3)cc2)cc1C | -0.13% (inactive)
35 | COc1ccc(CCn2c(C)cc(C(=O)COC(=O)c3ccc(O)cc3O)c2C)cc1 | 5.91% (inactive)
36 | CC(NC(=O)c1ccco1)C(c1cccs1)N1CCN(c2ccccc2)CC1 (centres undefined) | 6.91% (inactive)
37 | Cc1cccc(-n2ncc3c2CCCC3NC(=O)C2(C(N)=O)CC2)c1C (centres undefined) | 16.4% (inactive)
38 | Oc1ccc2ccccc2c1C=NCc1ccccc1 | 22.8% (inactive)
39 | COc1cc(C(=O)Nc2sc3c(c2C#N)CCN(C(C)=O)C3)cc(OC)c1OC | 23.3% (inactive)
